Laboratory results published in PubChem BioAssay AID1159580 (chemical genetic matrix, 2015).
Among all 5,500 compounds or so, about 2,000 (36%) were called active. Inconclusive results (about 18%) are left out. The list shows a part of the results. Unmarked numbers belong to inactive results. Rule as the data show it: active = normalized growth mostly below about 0.91 (no sharp cut-off); inconclusive = no clear call, values can overlap the other calls; inactive = mostly above about 0.92.

Experiment: chemical genetic growth profiling, strain panel (AID 1159580);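 also: tested at 20 µM; growth read once vehicle control cultures reached saturation at 30 °C; 1 = growth at the plate median or of vehicle wells; lower values mean less growth of the strain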
Settings: growth OD

SMILES: O=C(COc1ccc2c(c1)OCO2)N1CCN(c2ncc(C(F)(F)F)cc2Cl)CC1
- normalized growth (S. cerevisiae deletion strains, locus YAL013W, strain DEP1, active compounds read low): 0.993
- normalized growth (S. cerevisiae deletion strains, locus YBR229C, strain ROT2, active compounds read low): 1
- normalized growth (S. cerevisiae deletion strains, locus YCL061C, strain MRC1, active compounds read low): 0.983
- normalized growth (S. cerevisiae deletion strains, locus YDL101C, strain DUN1, active compounds read low): 1.03
- normalized growth (S. cerevisiae deletion strains, locus YDR150W, strain NUM1, active compounds read low): 0.997
- normalized growth (S. cerevisiae deletion strains, locus YEL061C, strain CIN8, active compounds read low): 0.948
- normalized growth (S. cerevisiae deletion strains, locus YGR078C, strain PAC10, active compounds read low): 0.996
- normalized growth (S. cerevisiae deletion strains, locus YHR030C, strain SLT2, active compounds read low): 0.55 (active)
- normalized growth (S. cerevisiae deletion strains, locus YHR087W, strain rtc3, active compounds read low): 0.977
- normalized growth (S. cerevisiae deletion strains, locus YJL187C, strain SWE1, active compounds read low): 1
- normalized growth (S. cerevisiae deletion strains, locus YJR043C, strain POL32, active compounds read low): 1.03
- normalized growth (S. cerevisiae deletion strains, locus YJR075W, strain HOC1, active compounds read low): 0.984
- normalized growth (S. cerevisiae deletion strains, locus YKL190W, strain CNB1, active compounds read low): 0.963
- normalized growth (S. cerevisiae deletion strains, locus YLR039C, strain RIC1, active compounds read low): 0.876
- normalized growth (S. cerevisiae deletion strains, locus YLR058C, strain SHM2 (second series), active compounds read low): 0.998
- normalized growth (S. cerevisiae deletion strains, locus YLR085C, strain ARP6, active compounds read low): 0.7 (active)
- normalized growth (S. cerevisiae deletion strains, locus YLR262C, strain YPT6, active compounds read low): 0.885
- normalized growth (S. cerevisiae deletion strains, locus YML094W, strain GIM5, active compounds read low): 0.964
- normalized growth (S. cerevisiae deletion strains, locus YMR219W, strain ESC1, active compounds read low): 0.994
- normalized growth (S. cerevisiae deletion strains, locus YMR263W, strain SAP30, active compounds read low): 1.01
- normalized growth (S. cerevisiae deletion strains, locus YMR307W, strain GAS1, active compounds read low): 0.791
- normalized growth (S. cerevisiae deletion strains, locus YNL153C, strain GIM3, active compounds read low): 0.978
- normalized growth (S. cerevisiae deletion strains, locus YNL298W, strain CLA4 (second series), active compounds read low): 0.944
- normalized growth (S. cerevisiae deletion strains, locus YNL322C, strain KRE1, active compounds read low): 0.987
- normalized growth (S. cerevisiae deletion strains, locus YNR030W, strain Alg12, active compounds read low): 0.92
- normalized growth (S. cerevisiae deletion strains, locus YOL006C, strain TOP1, active compounds read low): 0.999
- normalized growth (S. cerevisiae deletion strains, locus YPL055C, strain LGE1, active compounds read low): 1.03
- normalized growth (S. cerevisiae deletion strains, locus YPL241C, strain CIN2, active compounds read low): 1.06
- normalized growth (S. cerevisiae deletion strains, locus YPR135W, strain CTF4, active compounds read low): 0.802
- normalized growth (S. cerevisiae strains, strain wild type, active compounds read low): 0.985
